{"source": "PubChem BioAssay", "key": {"[1]": {"assay": "StAR promoter reporter inhibitors, counter-screen for LRH-1 inverse agonist project, cell-based, luminescence, high throughput (AID 651611)", "conditions": "StAR promoter luciferase reporter counterscreen, at 3.6 µM, active compounds read high"}, "[2]": {"molecular_target": "Nuclear receptor subfamily 5 group A member 2 (Homo sapiens) (UniProt O00482)", "sequence (O00482 whole entry, looked up)": "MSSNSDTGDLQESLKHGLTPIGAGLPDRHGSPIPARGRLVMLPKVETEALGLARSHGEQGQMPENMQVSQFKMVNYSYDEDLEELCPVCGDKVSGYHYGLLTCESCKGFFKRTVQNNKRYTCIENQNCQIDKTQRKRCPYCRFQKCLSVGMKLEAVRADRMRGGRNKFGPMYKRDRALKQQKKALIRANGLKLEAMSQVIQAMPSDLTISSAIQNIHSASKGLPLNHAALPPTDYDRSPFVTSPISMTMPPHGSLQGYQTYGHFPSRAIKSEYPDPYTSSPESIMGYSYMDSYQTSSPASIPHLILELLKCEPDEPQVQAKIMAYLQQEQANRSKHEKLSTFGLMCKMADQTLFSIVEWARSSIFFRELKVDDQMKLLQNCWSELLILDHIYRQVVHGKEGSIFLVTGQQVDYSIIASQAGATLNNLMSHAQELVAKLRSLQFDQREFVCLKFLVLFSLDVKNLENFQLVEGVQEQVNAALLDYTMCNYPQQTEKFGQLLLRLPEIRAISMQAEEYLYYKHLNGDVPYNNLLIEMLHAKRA", "assay": "LRH-1 (NR5A2) inverse agonists, retest, confirmation, cell-based, luminescence (AID 651613; in the data active = inhibition above about 42%;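 note: HEK293T cells co-transfected with LRH-1 and StAR promoter luciferase reporter; 0% = vehicle wells and 100% = parental cells lacking receptor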)", "conditions": "cell-based LRH-1 luciferase reporter, inverse agonism; at 3.6 µM; active compounds read high"}, "[3]": {"molecular_target": "Steroidogenic factor 1 (Homo sapiens) (UniProt Q13285)", "sequence (Q13285 whole entry, looked up)": "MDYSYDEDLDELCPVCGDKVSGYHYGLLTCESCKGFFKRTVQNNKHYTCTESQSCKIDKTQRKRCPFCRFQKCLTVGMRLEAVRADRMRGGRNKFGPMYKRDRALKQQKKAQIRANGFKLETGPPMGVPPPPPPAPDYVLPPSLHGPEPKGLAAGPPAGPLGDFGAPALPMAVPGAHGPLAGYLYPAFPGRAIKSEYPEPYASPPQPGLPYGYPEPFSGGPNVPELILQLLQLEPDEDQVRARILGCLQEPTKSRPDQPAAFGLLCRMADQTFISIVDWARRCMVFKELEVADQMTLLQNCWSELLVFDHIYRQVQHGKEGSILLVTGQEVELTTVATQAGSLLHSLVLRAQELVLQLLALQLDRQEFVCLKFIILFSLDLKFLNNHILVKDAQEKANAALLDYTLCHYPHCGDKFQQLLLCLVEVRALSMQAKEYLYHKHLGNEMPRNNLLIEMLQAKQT", "assay": "SF1 (NR5A1) inverse agonists, counter-screen for LRH-1 inverse agonist project, cell-based, luminescence, high throughput (AID 651614; in the data active = inhibition above about 44%;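 note: cells cotransfected with StAR promoter reporter and SF1 expression vector; 0% = vehicle on cells with receptor and 100% = vehicle on cells lacking receptor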)", "conditions": "cell-based SF1 luciferase reporter, at 3.6 µM, active compounds read high"}, "[4]": {"assay": "VP16 transactivation reporter inhibitors, counter-screen for LRH-1 inverse agonist project, cell-based, luminescence, high throughput (AID 651615; in the data active = inhibition above about 33%)", "conditions": "Gal4-VP16 luciferase reporter cells, at 3.6 µM, active compounds read high"}}, "note": "Unmarked numbers belong to inactive results. Active and inactive are the calls of the source. Cut-off read from the data, not from the text of the source, unless noted: active = inhibition above about 28%; inactive = the rest.", "data": [{"smiles": "CCc1ccc(N2C=C(C(=O)OC)C(c3ccc(OC)cc3)C(C#N)=C2N)cc1", "note": "(stereo unspecified)", "values": [{"measurement": "inhibition", "setting": "[1]", "value": "48.9% (active)"}, {"measurement": "inhibition", "setting": "[2]", "value": 25.1, "unit": "%"}, {"measurement": "inhibition", "setting": "[3]", "value": "45.3% (active)"}, {"measurement": "inhibition", "setting": "[4]", "value": 24.5, "unit": "%"}]}, {"smiles": "c1ccc2c(c1)CC1(CCCC1)n1nnnc1-2", "values": [{"measurement": "inhibition", "setting": "[1]", "value": 5.24, "unit": "%"}, {"measurement": "inhibition", "setting": "[2]", "value": "52.2% (active)"}, {"measurement": "inhibition", "setting": "[3]", "value": 42.5, "unit": "%"}, {"measurement": "inhibition", "setting": "[4]", "value": -5.69, "unit": "%"}]}, {"smiles": "CC(=O)Nc1sc2c(c1-c1nc3ccccc3s1)CN(C(C)C)CC2", "values": [{"measurement": "inhibition", "setting": "[1]", "value": "36.6% (active)"}, {"measurement": "inhibition", "setting": "[2]", "value": "66.4% (active)"}, {"measurement": "inhibition", "setting": "[3]", "value": "61.1% (active)"}, {"measurement": "inhibition", "setting": "[4]", "value": "80.7% (active)"}]}, {"smiles": "Cc1c(C#N)c(O)n(CCO)c(=O)c1N=Nc1ccc2c(c1)COC2=O", "values": [{"measurement": "inhibition", "setting": "[1]", "value": 17.9, "unit": "%"}, {"measurement": "inhibition", "setting": "[2]", "value": 39.5, "unit": "%"}, {"measurement": "inhibition", "setting": "[3]", "value": "52.1% (active)"}, {"measurement": "inhibition", "setting": "[4]", "value": -1, "unit": "%"}]}, {"smiles": "O=C(CSc1n[nH]c(-c2ccccc2)n1)Nc1ccc(F)cc1F", "values": [{"measurement": "inhibition", "setting": "[1]", "value": 5.84, "unit": "%"}, {"measurement": "inhibition", "setting": "[2]", "value": "58.4% (active)"}, {"measurement": "inhibition", "setting": "[3]", "value": "50.4% (active)"}, {"measurement": "inhibition", "setting": "[4]", "value": 3.19, "unit": "%"}]}, {"smiles": "O=C(NCc1ccc2c(c1)OCO2)c1nn(-c2ccccc2)c(=O)c2ccccc12", "values": [{"measurement": "inhibition", "setting": "[1]", "value": 4.72, "unit": "%"}, {"measurement": "inhibition", "setting": "[2]", "value": "52.2% (active)"}, {"measurement": "inhibition", "setting": "[3]", "value": "53.3% (active)"}, {"measurement": "inhibition", "setting": "[4]", "value": -2.13, "unit": "%"}]}, {"smiles": "CCOc1ccc(NC(=O)CSc2nnc(CNC(=O)c3cccs3)o2)cc1", "values": [{"measurement": "inhibition", "setting": "[1]", "value": 20, "unit": "%"}, {"measurement": "inhibition", "setting": "[2]", "value": "60.3% (active)"}, {"measurement": "inhibition", "setting": "[3]", "value": "59.6% (active)"}, {"measurement": "inhibition", "setting": "[4]", "value": -0.65, "unit": "%"}]}, {"smiles": "O=C(COC(=O)c1ccc[n+]([O-])c1)Nc1ccc([N+](=O)[O-])cc1Cl", "values": [{"measurement": "inhibition", "setting": "[1]", "value": 17.6, "unit": "%"}, {"measurement": "inhibition", "setting": "[2]", "value": "59.4% (active)"}, {"measurement": "inhibition", "setting": "[3]", "value": "56.2% (active)"}, {"measurement": "inhibition", "setting": "[4]", "value": 1.26, "unit": "%"}]}, {"smiles": "COc1ccc(CCNC(=O)CN2C(=O)C3(OCCCO3)c3ccccc32)cc1OC", "values": [{"measurement": "inhibition", "setting": "[1]", "value": 11.2, "unit": "%"}, {"measurement": "inhibition", "setting": "[2]", "value": "45.7% (active)"}, {"measurement": "inhibition", "setting": "[3]", "value": "52.5% (active)"}, {"measurement": "inhibition", "setting": "[4]", "value": -9.46, "unit": "%"}]}]}
